From PubChem BioAssay (EPA / NIEHS)
Several values for one entry are separate records, joined by “and”; a condition that tells them apart may be missing. Equal values may be shown once. Inconclusive results are not listed. Some compounds were tested as several samples or in several runs, with calls that do not always agree. Activity calls are given as the source filed them. The calls were made as follows, unless noted: active = hit-call score of the fitted dose curve at least 0.9, where 1 is the maximum; inactive = score below 0.9.

What was measured:
[1] = ATG_GAL4_TRANS: Attagene TRANS-FACTORIAL HepG2 Assay for GAL4 (Internal Marker) (AID 2282976; active = hit-call score of the fitted dose curve at least 0.9, where 1 is the maximum); settings: HepG2 Attagene TRANS GAL4 internal marker reporter
Summary of the method: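 RT-PCR/capillary electrophoresis readout of reporter mRNA. HepG2, transient MRTU transfection (GAL4-UAS reporters), 24 h compound exposure. Background-control endpoint, positive direction vs DMSO baseline.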

[2] = biological target: Glucocorticoid receptor (Homo sapiens) (UniProt P04150); test: ATG_GR_TRANS: Attagene TRANS-FACTORIAL HepG2 Assay for human Glucocorticoid Receptor (GR) (AID 2282978; active = hit-call score of the fitted dose curve at least 0.9, where 1 is the maximum;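 also: activators score as hits since higher reporter transcript over DMSO is fitted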); settings: HepG2 Attagene TRANS GR reporter, mRNA transcription
Summary of the method: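 Multiplexed TRANS reporter system, HepG2; 24 h exposure; RNA → oligo(dT) RT → reporter-specific PCR → 6-FAM primer extension → HpaI cut → CE fluorescence. Gain-of-signal vs DMSO.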

[3] = biological target: Bile acid receptor (Homo sapiens) (UniProt Q96RI1); test: ATG_FXR_TRANS: Attagene TRANS-FACTORIAL HepG2 Assay for Farnesoid X Receptor (FXR) (AID 2282979; active = hit-call score of the fitted dose curve at least 0.9, where 1 is the maximum;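 also: hits raise reporter mRNA above DMSO so AC50 marks FXR activation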); settings: HepG2 Attagene TRANS FXR-GAL4 reporter transcription
Summary of the method: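 Read-out: fluorescent reporter transcripts quantified by capillary electrophoresis after RT-PCR of total RNA. Source cells were HepG2 transiently carrying chimeric NR-GAL4 plus GAL4-UAS reporter units, dosed 24 h. Activity fitted upward relative to DMSO baseline.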

[4] = biological target: Oxysterols receptor LXR-alpha (Homo sapiens) (UniProt Q13133); test: ATG_LXRa_TRANS: Attagene TRANS-FACTORIAL HepG2 Assay for human Liver X Receptor alpha (LXRa) (AID 2282980; active = hit-call score of the fitted dose curve at least 0.9, where 1 is the maximum); settings: HepG2 Attagene TRANS reporter, LXRa transactivation
Summary of the method: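 Read-out: reporter transcript levels by RT-PCR plus capillary electrophoresis, fluorescence intensity. Transiently transfected HepG2, exogenous NR-GAL4 chimera, GAL4-UAS reporters; 24 h compound exposure. Activity = increase over DMSO negative control.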

[5] = ATG_M_06_TRANS: Attagene TRANS-FACTORIAL HepG2 Assay for M06 Transcription Factor (Internal Marker) (AID 2282983; active = hit-call score of the fitted dose curve at least 0.9, where 1 is the maximum); settings: HepG2 Attagene TRANS M06 internal marker reporter
Summary of the method: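 After a 24 h chemical treatment of transfected HepG2, RNA underwent DNase I treatment, reverse transcription and reporter-specific PCR; labelled, HpaI-digested products were sized by capillary electrophoresis. Signal increase relative to DMSO defined activity.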

[6] = ATG_M_32_TRANS: Attagene TRANS-FACTORIAL HepG2 Assay for M32 Transcription Factor (Internal Marker) (AID 2282984; active = hit-call score of the fitted dose curve at least 0.9, where 1 is the maximum;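 also: transcript level of a background control reporter unit measured by RT-PCR and capillary electrophoresis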); settings: HepG2 Attagene TRANS M32 internal marker reporter
Summary of the method: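 HepG2 cells transiently transfected with multiple GAL4-UAS reporter transcription units, dosed for 24 hours; reporter mRNA quantified by RT-PCR, 6-FAM primer extension, HpaI digestion and capillary electrophoresis. Gain-of-signal fitted versus DMSO baseline; internal background-control marker.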

[7] = biological target: Transcriptional activator Myb (Homo sapiens) (UniProt P10242); test: ATG_Myb_CIS: Attagene CIS-FACTORIAL HepG2 Assay for human Myeloblastosis (Myb) Proto-Oncogene Transcription Factor (AID 2282986); settings: HepG2 Attagene CIS-FACTORIAL Myb reporter transcription; actives raise or lower the signal
Summary of the method: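 Endogenous transcription factor activity at a Myb-responsive cis element is reported in human liver HepG2 cells after 24 h chemical treatment. Reporter mRNA is detected by RT-PCR and capillary electrophoresis fluorescence, with DMSO as baseline.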

[8] = biological target: Nuclear respiratory factor 1 (Homo sapiens) (UniProt Q16656); test: ATG_NRF1_CIS: Attagene CIS-FACTORIAL HepG2 Assay for human Nuclear Respiratory Factor 1 (NRF1) Orphan Gene (AID 2282987); settings: HepG2 NRF1 cis-element reporter, Attagene multiplex; actives raise or lower the signal
Summary of the method: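 Human hepatoma HepG2 cells carrying transfected promoter-regulated reporter units were incubated with test chemicals for 24 h. Reporter transcripts were measured by RT-PCR plus capillary electrophoresis, and endpoints derived by bidirectional fitting with DMSO as baseline.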

[9] = ATG_NFI_CIS: Attagene CIS-FACTORIAL HepG2 Assay for human Nuclear Factor I (NFI) (AID 2282989); settings: HepG2 cis-regulatory reporter, NFI response element transcription; actives raise or lower the signal
Summary of the method: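 Cells: human liver HepG2, transiently transfected with promoter-regulated reporter transcription units. Exposure 24 h. Detection: fluorescent RT-PCR products separated by capillary electrophoresis, normalised to DMSO negative control.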

[10] = biological target: Myc proto-oncogene protein (Homo sapiens) (UniProt P01106); test: ATG_Myc_CIS: Attagene CIS-FACTORIAL HepG2 Assay for human Myelocytomatosis (Myc) Proto-Oncogene Transcription Factor (AID 2282990); settings: HepG2, Attagene cis-reporter transcription factor activity; actives raise or lower the signal
Summary of the method: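 HepG2 cells transiently transfected with multiple cis-promoter-driven reporter transcription units, so endogenous TF activity is read. After 24 h compound exposure, reporter mRNA was quantified by RT-PCR, 6-FAM labelling, HpaI digestion and capillary electrophoresis; bidirectional fit versus DMSO.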

[11] = ATG_NF_kB_CIS: Attagene CIS-FACTORIAL HepG2 Assay for human Nuclear Factor Kappa B (NF-kB) (AID 2282991); settings: HepG2 Attagene cis-factorial NF-kB reporter mRNA; actives raise or lower the signal
Summary of the method: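 Multiplexed cis-reporter assay in transiently transfected HepG2. 24 h treatment; RNA isolated, RT-PCR, labelled fragments resolved by CE. DMSO baseline.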

[12] = ATG_NRF2_ARE_CIS: Attagene CIS-FACTORIAL HepG2 Assay for human Nuclear Factor Erythroid 2 Related Factor 2 (NFR2) response to Antioxidant Response Elements (ARE) (AID 2282992); settings: HepG2 Attagene ARE/NRF2 reporter, transcription factor activity; actives raise or lower the signal;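 as to AC50: reporter mRNA level measured by RT-PCR and capillary electrophoresis fluorescence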
Summary of the method: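 Cis-factorial assay: transfected HepG2 reporter library, 24 h dosing, mRNA readout via RT-PCR/CE; DMSO-referenced bidirectional analysis.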

[13] = ATG_Oct_MLP_CIS: Attagene CIS-FACTORIAL HepG2 Assay for human Octamer-Binding Transcription Factor (Oct) (AID 2282993); settings: HepG2 Attagene cis-factorial Oct reporter, mRNA; actives raise or lower the signal
Summary of the method: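 HepG2, transient MRTU transfection, cis promoter elements; 24 h dosing; RT-PCR/CE fluorescence read-out of reporter mRNA; fit both directions vs DMSO.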

[14] = BSK_3C_TissueFactor: BioMAP Diversity Plus: 3C Assay for Tissue Factor Biomarker Activity (AID 2282997); settings: BioMAP 3C HUVEC, tissue factor biomarker readout; actives raise or lower the signal
Summary of the method: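 Human vascular primary cells (umbilical vein endothelium) received test chemical; Tissue Factor was determined by ELISA at 24 h, and both gain and loss of signal versus DMSO were fitted.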

[15] = BSK_3C_uPAR: BioMAP Diversity Plus: 3C Assay for Urokinase-type plasminogen activator receptor (uPAR) Biomarker Activity (AID 2282998); settings: BioMAP 3C HUVEC, uPAR biomarker ELISA; actives raise or lower the signal
Summary of the method: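 A multiplexed primary-cell system built on human umbilical vein endothelium was used, with chemical present for 24 h before reading. Cell-surface uPAR was detected by ELISA; signal change in either direction counted against DMSO.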

[16] = biological target: Oxysterols receptor LXR-beta (Homo sapiens) (UniProt P55055); test: ATG_LXRb_TRANS: Attagene TRANS-FACTORIAL HepG2 Assay for human Liver X Receptor beta (LXRb) (AID 2282981; active = hit-call score of the fitted dose curve at least 0.9, where 1 is the maximum); settings: HepG2 Attagene TRANS GAL4-LXRb reporter, mRNA
Summary of the method: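 HepG2 cells transiently transfected with multiple reporter transcription units carrying chimeric NR-Gal4 proteins acting on GAL4-UAS reporters; compound exposure 24 h. Reporter mRNA quantified by RT-PCR, 6-FAM labelling, HpaI digestion and capillary electrophoresis; gain of signal versus DMSO.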

[17] = biological target: Nuclear receptor subfamily 4 group A member 2 (Homo sapiens) (UniProt P43354); test: ATG_NURR1_TRANS: Attagene TRANS-FACTORIAL HepG2 Assay for human Nuclear Receptor Related Protein 1 (NURR1) (AID 2282985; active = hit-call score of the fitted dose curve at least 0.9, where 1 is the maximum); settings: HepG2 Attagene TRANS reporter, mRNA readout
Summary of the method: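 HepG2 cells transiently transfected with GAL4-UAS reporter units and chimeric NR-Gal4 constructs; chemical exposure 24 h. Reporter mRNA quantified by RT-PCR, fluorescent labelling and capillary electrophoresis; gain of signal fitted relative to DMSO baseline.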

[18] = biological target: Cellular tumor antigen p53 (Homo sapiens) (UniProt P04637); test: ATG_p53_CIS: Attagene CIS-FACTORIAL HepG2 Assay for human p53 Transcription Factor (AID 2282994); settings: HepG2 p53 cis-element reporter, Attagene mRNA; actives raise or lower the signal
Summary of the method: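 Using HepG2 hepatoma cells carrying cis-acting multiplexed reporters, mRNA induction is detected after a 24 h exposure. Gain- and loss-of-signal responses are fitted relative to DMSO-treated cells.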

[19] = biological target: Estrogen-related receptor gamma (Homo sapiens) (UniProt P62508); test: ATG_ERRg_TRANS: Attagene TRANS-FACTORIAL HepG2 Assay for human Estrogen-Related Receptor gamma (ERRg) (AID 2282977; active = hit-call score of the fitted dose curve at least 0.9, where 1 is the maximum;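 also: hits increase reporter signal over DMSO so potencies reflect activators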); settings: HepG2 Attagene TRANS reporter, ERRg transactivation
Summary of the method: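 Transient HepG2 transfectants, 24 h compound exposure, GAL4-UAS reporter mRNA by RT-PCR/6-FAM labelling/capillary electrophoresis; positive direction vs DMSO.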

[20] = biological target: Hepatocyte nuclear factor 4-alpha (Homo sapiens) (UniProt P41235); test: ATG_HNF4a_TRANS: Attagene TRANS-FACTORIAL HepG2 Assay for human Hepatocyte Nuclear Factor 4 alpha (HNF4a) (AID 2282982; active = hit-call score of the fitted dose curve at least 0.9, where 1 is the maximum); settings: HepG2 HNF4a transactivation reporter, mRNA readout
Summary of the method: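 HepG2 cells transiently transfected with multiplexed GAL4-UAS reporter units responsive to chimeric NR-GAL4 proteins; compound exposure 24 h. Reporter mRNA quantified by RT-PCR, 6-FAM labelling, HpaI digestion and capillary electrophoresis; gain of signal versus DMSO baseline.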

Measured: AC50

Sequence of Oxysterols receptor LXR-alpha (Homo sapiens) (Q13133 whole entry, looked up, the tested form may be a part): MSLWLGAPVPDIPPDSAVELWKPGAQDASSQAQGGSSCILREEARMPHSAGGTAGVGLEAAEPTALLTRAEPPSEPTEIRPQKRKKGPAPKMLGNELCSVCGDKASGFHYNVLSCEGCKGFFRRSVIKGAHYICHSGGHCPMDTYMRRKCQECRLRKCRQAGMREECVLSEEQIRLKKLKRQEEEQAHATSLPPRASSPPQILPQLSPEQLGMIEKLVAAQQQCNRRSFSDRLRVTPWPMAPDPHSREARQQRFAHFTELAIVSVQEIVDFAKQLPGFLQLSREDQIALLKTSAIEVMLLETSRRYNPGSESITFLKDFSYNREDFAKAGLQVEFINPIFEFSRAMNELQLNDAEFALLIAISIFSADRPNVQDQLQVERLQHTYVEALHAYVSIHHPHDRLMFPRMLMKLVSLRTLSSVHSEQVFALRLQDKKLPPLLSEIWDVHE
Sequence of Nuclear respiratory factor 1 (Homo sapiens) (Q16656 whole entry, looked up): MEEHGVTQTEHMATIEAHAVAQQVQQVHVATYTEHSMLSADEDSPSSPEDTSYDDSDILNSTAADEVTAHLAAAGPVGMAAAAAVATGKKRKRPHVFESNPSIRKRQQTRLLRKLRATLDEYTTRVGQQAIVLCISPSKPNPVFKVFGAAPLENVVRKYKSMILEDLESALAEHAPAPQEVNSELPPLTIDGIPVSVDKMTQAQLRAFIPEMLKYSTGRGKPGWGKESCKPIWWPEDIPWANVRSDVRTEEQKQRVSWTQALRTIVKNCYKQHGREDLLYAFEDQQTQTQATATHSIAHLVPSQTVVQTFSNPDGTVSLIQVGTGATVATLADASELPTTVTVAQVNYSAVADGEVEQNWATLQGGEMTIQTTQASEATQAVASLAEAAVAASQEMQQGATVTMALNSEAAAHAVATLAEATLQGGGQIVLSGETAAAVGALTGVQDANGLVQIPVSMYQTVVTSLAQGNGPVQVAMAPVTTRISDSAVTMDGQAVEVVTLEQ
Sequence of Glucocorticoid receptor (Homo sapiens) (P04150 whole entry, looked up): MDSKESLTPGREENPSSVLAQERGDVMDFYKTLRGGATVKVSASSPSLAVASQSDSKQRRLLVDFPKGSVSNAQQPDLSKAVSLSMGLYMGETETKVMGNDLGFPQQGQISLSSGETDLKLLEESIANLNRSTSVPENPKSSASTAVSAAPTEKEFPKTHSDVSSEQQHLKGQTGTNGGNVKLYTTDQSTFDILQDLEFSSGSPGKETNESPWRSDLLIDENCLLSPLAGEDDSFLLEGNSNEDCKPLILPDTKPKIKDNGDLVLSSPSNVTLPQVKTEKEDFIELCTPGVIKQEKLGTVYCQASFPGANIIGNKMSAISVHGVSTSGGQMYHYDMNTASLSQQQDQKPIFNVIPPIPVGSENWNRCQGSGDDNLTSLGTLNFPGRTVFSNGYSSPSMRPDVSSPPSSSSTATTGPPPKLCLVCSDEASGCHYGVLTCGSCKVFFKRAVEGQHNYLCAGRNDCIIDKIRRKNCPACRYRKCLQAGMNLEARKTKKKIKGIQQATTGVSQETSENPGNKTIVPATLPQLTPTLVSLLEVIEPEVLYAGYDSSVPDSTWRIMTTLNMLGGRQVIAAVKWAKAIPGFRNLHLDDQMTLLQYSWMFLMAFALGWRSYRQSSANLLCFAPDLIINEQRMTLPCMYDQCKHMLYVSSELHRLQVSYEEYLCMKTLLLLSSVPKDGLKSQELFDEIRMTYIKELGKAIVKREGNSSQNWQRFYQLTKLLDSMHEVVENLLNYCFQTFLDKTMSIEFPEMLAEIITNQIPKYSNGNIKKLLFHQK
Sequence of Oxysterols receptor LXR-beta (Homo sapiens) (P55055 whole entry, looked up, the tested form may be a part): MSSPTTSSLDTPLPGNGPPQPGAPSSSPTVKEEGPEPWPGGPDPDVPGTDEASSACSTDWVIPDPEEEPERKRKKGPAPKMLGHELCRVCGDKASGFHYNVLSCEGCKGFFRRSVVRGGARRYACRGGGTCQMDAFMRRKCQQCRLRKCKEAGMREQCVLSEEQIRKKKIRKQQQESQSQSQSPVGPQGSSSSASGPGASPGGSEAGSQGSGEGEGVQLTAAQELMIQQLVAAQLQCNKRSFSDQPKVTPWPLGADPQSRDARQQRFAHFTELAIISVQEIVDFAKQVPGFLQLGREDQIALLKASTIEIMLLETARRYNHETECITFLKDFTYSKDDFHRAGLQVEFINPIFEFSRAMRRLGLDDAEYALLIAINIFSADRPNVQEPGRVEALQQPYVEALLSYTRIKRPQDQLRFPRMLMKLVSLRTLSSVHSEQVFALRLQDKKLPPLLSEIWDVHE
Sequence of Bile acid receptor (Homo sapiens) (Q96RI1 whole entry, looked up, the tested form may be a part): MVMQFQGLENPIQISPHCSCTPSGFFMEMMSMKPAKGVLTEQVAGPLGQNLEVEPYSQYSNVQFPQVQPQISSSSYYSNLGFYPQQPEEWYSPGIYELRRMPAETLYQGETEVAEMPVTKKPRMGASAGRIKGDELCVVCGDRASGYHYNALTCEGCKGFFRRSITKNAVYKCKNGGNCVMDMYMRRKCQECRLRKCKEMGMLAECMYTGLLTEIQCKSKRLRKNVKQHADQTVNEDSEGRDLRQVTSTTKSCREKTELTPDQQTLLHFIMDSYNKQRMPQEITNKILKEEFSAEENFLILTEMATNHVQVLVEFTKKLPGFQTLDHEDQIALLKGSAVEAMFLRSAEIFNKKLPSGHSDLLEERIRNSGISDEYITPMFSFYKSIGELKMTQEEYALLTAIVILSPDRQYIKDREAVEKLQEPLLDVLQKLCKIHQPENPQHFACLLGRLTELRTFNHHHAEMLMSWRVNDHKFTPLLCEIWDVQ
Sequence of Transcriptional activator Myb (Homo sapiens) (P10242 whole entry, looked up): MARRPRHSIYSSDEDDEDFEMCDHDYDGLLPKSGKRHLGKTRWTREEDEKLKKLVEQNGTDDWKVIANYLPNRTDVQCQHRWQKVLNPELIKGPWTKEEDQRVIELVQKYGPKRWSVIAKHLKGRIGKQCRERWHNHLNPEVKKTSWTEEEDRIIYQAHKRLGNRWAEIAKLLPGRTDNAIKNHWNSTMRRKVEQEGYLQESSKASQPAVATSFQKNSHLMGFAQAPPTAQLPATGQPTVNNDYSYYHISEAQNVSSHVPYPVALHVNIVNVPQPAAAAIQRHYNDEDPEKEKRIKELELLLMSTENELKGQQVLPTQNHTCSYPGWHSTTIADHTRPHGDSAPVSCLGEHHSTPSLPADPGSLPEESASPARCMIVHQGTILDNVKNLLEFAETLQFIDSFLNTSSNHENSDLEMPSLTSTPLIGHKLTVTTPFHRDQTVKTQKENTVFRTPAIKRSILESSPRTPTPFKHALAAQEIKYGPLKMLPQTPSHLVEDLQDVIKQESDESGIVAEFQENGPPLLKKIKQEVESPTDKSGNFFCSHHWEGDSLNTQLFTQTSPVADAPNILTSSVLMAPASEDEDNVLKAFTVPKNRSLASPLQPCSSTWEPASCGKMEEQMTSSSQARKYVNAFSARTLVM
Sequence of Myc proto-oncogene protein (Homo sapiens) (P01106 whole entry, looked up): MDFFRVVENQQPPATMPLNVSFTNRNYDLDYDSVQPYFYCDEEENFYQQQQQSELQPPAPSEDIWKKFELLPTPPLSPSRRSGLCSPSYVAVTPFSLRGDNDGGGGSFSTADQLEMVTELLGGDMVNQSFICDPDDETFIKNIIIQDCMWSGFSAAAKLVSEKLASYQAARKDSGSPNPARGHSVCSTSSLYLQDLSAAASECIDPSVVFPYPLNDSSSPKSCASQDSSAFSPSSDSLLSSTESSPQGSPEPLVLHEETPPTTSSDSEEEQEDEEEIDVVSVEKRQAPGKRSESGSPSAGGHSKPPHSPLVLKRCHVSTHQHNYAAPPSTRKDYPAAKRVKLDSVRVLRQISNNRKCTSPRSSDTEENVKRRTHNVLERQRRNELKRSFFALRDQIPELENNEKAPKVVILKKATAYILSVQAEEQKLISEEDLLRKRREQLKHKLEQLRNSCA
Sequence of Cellular tumor antigen p53 (Homo sapiens) (P04637 whole entry, looked up): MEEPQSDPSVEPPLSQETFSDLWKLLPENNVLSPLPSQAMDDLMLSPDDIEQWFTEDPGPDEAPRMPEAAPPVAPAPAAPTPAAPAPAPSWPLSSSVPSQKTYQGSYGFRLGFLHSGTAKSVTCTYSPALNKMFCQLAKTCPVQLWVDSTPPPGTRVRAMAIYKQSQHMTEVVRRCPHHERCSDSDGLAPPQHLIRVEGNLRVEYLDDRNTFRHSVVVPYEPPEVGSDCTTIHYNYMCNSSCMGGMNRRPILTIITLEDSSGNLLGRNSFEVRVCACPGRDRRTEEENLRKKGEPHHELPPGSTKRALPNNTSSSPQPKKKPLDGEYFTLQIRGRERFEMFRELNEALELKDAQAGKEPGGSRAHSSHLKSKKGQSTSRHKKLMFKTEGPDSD
Sequence of Nuclear receptor subfamily 4 group A member 2 (Homo sapiens) (P43354 whole entry, looked up, the tested form may be a part): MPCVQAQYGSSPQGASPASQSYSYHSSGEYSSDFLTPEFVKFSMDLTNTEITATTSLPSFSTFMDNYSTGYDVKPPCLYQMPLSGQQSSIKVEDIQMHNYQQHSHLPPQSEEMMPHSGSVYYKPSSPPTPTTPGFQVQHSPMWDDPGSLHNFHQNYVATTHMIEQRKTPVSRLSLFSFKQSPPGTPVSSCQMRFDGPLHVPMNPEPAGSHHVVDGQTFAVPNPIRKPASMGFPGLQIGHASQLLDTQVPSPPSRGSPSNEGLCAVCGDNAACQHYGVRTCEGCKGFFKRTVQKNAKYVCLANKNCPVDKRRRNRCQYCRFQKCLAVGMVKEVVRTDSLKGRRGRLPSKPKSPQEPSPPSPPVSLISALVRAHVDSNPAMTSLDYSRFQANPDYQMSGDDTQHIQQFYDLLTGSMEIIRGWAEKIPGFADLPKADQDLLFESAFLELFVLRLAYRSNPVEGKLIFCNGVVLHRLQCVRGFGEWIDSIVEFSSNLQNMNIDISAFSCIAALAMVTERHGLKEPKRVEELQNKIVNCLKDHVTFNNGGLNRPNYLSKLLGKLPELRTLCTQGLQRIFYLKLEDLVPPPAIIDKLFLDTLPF

CCOP(=S)(OCC)SCS(=O)(=O)CC
inactive: [1] | [2] | [3] | [4] | [5] | [6] | [7] | [8] | [9] | [10] | [11] | [12] | [13] | [14] | [15]

CCCCOCCOP(=O)(OCCOCCCC)OCCOCCCC
inactive: [1] | [2] | [4] | [16] | [5] | [6] | [17] | [7] | [8] | [9] | [10] | [11] | [12] | [13] | [18] | [14] | [15]

O=P(Oc1ccccc1)(Oc1ccccc1)Oc1ccccc1
active: [17] 47.9 µM | [12] 28.5 µM | [13] 25.2 µM | [14] 27.3 µM | [15] 32.2 µM
inactive: [1] | [2] | [3] | [5] | [6] | [7] | [8] | [9] | [10] | [11] | [18]

CC(C)(C)N(NC(=O)c1ccc(Cl)cc1)C(=O)c1ccccc1
inactive: [1] | [2] | [3] | [4] | [16] | [5] | [17] | [7] | [8] | [9] | [10] | [12] | [13]

OCC(F)(F)OC(F)(F)C(F)(F)OC(F)(F)C(F)(F)OC(F)(F)F
inactive: [1] | [19] | [2] | [3] | [4] | [16] | [20] | [5] | [6] | [17] | [7] | [8] | [9] | [10] | [11] | [12] | [13] | [18]
active: [18] 76.8 µM | [14] 30 µM and 47.3 µM | [15] 43.9 µM and 46.4 µM

CC(C)(C)c1ccccc1OP(=O)(Oc1ccccc1)Oc1ccccc1
active: [17] 57.4 µM | [12] 19.8 µM | [14] 20 µM | [15] 20 µM
inactive: [1] | [19] | [2] | [3] | [6] | [7] | [8] | [9] | [10] | [11] | [13]

CC(O)C#N (configuration not stated)
inactive: [1] | [2] | [3] | [4] | [5] | [7] | [8] | [9] | [10] | [11] | [12] | [13] | [18]

N#Cc1cc([N+](=O)[O-])ccc1N
active: [12] 27.2 µM | [14] 0.706 µM
inactive: [1] | [2] | [3] | [16] | [5] | [6] | [17] | [7] | [8] | [9] | [10] | [11] | [13] | [18] | [15]
